Source: PubChem BioAssay (NCI)
This is part of a sample that, as a whole, favours compounds with a hit. Of some 83,000 tested, about 20% had one in any assay.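 96-well plates, one dose, 48 hours. Percent growth reported; active if below 10.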 A number with no mark means an inactive call. The source made the active and inactive calls.

How the values were obtained:
Assay in all cases: NCI-60 one-dose screen, 48 h (100 = growth as untreated, 0 = no growth, -100 = all killed)
Conditions in all cases: 10 µM unless noted
NCI-H23 lung = system: NCI-H23 lung
NCI-H226 lung = system: NCI-H226 lung
NCI-H322M lung = system: NCI-H322M lung
HOP-62 NSCLC = system: HOP-62 NSCLC
NCI-H460 lung = system: NCI-H460 lung
HOP-92 NSCLC = system: HOP-92 NSCLC
NCI-H522 lung = system: NCI-H522 lung
A549/ATCC NSCLC = system: A549/ATCC NSCLC
786-0 renal = system: 786-0 renal
COLO 205 colon = system: COLO 205 colon
DU-145 prostate = system: DU-145 prostate
MALME-3M melanoma = system: MALME-3M melanoma
MDA-MB-231 breast = system: MDA-MB-231 breast
RXF 393 renal = system: RXF 393 renal
SF-268 CNS = system: SF-268 CNS
SF-295 CNS = system: SF-295 CNS
SF-539 CNS = system: SF-539 CNS
UACC-257 melanoma = system: UACC-257 melanoma
K-562 leukemia = system: K-562 leukemia
M14 melanoma = system: M14 melanoma

CC(=O)NCC(=O)Nc1ccc(-c2nnc3ccccn23)nc1.CC(=O)NCC(=O)Nc1ccc(-c2nnc3ccccn23)nc1.[Pt+2]
growth (NCI-H23 lung): 99.4%
growth (NCI-H226 lung): 110%
growth (NCI-H322M lung): 112%
growth (HOP-62 NSCLC): 101%
growth (NCI-H460 lung): 99.6%
growth (HOP-92 NSCLC): 119%
growth (NCI-H522 lung): 83.6%
growth (A549/ATCC NSCLC): 85%
growth (786-0 renal): 107%
growth (COLO 205 colon): 111%
growth (DU-145 prostate): 109%
growth (MALME-3M melanoma): 105%
growth (MDA-MB-231 breast): 104%
growth (RXF 393 renal): 117%
growth (SF-268 CNS): 109%
growth (SF-295 CNS): 117%
growth (SF-539 CNS): 110%
growth (UACC-257 melanoma): 78.7%

O=c1oc2ccc(Cl)cc2cc1-c1cs/c(=N/N=C\c2ccc(Cl)cc2)n1/N=C/c1ccc(Cl)cc1
growth (NCI-H23 lung): 99.7%
growth (NCI-H226 lung): 102%
growth (NCI-H322M lung): 97.9%
growth (HOP-62 NSCLC): 109%
growth (NCI-H460 lung): 105%
growth (HOP-92 NSCLC): 98%
growth (NCI-H522 lung): 75.2%
growth (A549/ATCC NSCLC): 89.3%
growth (786-0 renal): 97.9%
growth (COLO 205 colon): 109%
growth (DU-145 prostate): 108%
growth (MALME-3M melanoma): 98.9%
growth (MDA-MB-231 breast): 101%
growth (RXF 393 renal): 113%
growth (SF-268 CNS): 104%
growth (SF-295 CNS): 108%
growth (SF-539 CNS): 107%
growth (UACC-257 melanoma): 95.1%

Clc1ccc(/C=N\N=c2\scc(-c3ccc(Cl)cc3)n2/N=C/c2ccc(Cl)cc2)cc1
growth (NCI-H23 lung): 94.4%
growth (NCI-H226 lung): 111%
growth (NCI-H322M lung): 95.7%
growth (HOP-62 NSCLC): 107%
growth (NCI-H460 lung): 97.9%
growth (HOP-92 NSCLC): 106%
growth (NCI-H522 lung): 68.7%
growth (A549/ATCC NSCLC): 75.7%
growth (786-0 renal): 98.1%
growth (COLO 205 colon): 113%
growth (DU-145 prostate): 105%
growth (MALME-3M melanoma): 100%
growth (MDA-MB-231 breast): 101%
growth (RXF 393 renal): 108%
growth (SF-268 CNS): 97.8%
growth (SF-295 CNS): 109%
growth (SF-539 CNS): 96.1%
growth (UACC-257 melanoma): 77.9%

COc1ccc(/C(C)=C(\c2ccc(Cl)cc2)c2ccc(OCCN3CCCCC3)cc2)cc1F
growth (NCI-H23 lung): 48.1%
growth (NCI-H226 lung): 77%
growth (NCI-H322M lung): 76.1%
growth (HOP-62 NSCLC): 16.8%
growth (NCI-H460 lung): 7.34% (active)
growth (HOP-92 NSCLC): 59.6%
growth (NCI-H522 lung): 65.5%
growth (A549/ATCC NSCLC): 53%
growth (786-0 renal): 2.47% (active)
growth (COLO 205 colon): 5.95% (active)
growth (DU-145 prostate): 63.3%
growth (K-562 leukemia): 1.56% (active)
growth (MALME-3M melanoma): -27.2% (active)
growth (MDA-MB-231 breast): 49.5%
growth (SF-268 CNS): 63.5%
growth (SF-295 CNS): -19.7% (active)
growth (SF-539 CNS): 4.69% (active)
growth (UACC-257 melanoma): 24.6%

C[C@@H]1CC[C@@H]2[C@@H]1[C@H](OC(=O)/C=C/c1ccccc1)[C@]1(C3CCCCC3)C[C@@H](NC(=O)CO)[C@@]2(C)O1
growth (NCI-H23 lung): 95.8%
growth (NCI-H226 lung): 102%
growth (NCI-H322M lung): 92.9%
growth (HOP-62 NSCLC): 112%
growth (NCI-H460 lung): 94.5%
growth (HOP-92 NSCLC): 94.4%
growth (NCI-H522 lung): 71.9%
growth (A549/ATCC NSCLC): 101%
growth (786-0 renal): 96.4%
growth (COLO 205 colon): 109%
growth (DU-145 prostate): 107%
growth (MALME-3M melanoma): 99.2%
growth (MDA-MB-231 breast): 102%
growth (RXF 393 renal): 53.2%
growth (SF-268 CNS): 97.4%
growth (SF-295 CNS): 112%
growth (SF-539 CNS): 100%
growth (UACC-257 melanoma): 110%

COc1cc(C2C=C(c3cccc(NC(C)=O)c3)Nc3ncnn32)cc(OC)c1OC (stereo not drawn)
growth (NCI-H23 lung): 29.8%
growth (NCI-H226 lung): 43.5%
growth (NCI-H322M lung): 37%
growth (HOP-62 NSCLC): 62.6%
growth (NCI-H460 lung): 14.6%
growth (HOP-92 NSCLC): 68.9%
growth (NCI-H522 lung): -3.09% (active)
growth (A549/ATCC NSCLC): 45.5%
growth (786-0 renal): 50.1%
growth (DU-145 prostate): 2.4% (active)
growth (K-562 leukemia): 23.6%
growth (MALME-3M melanoma): 25.6%
growth (MDA-MB-231 breast): 16.4%
growth (RXF 393 renal): -28.3% (active)
growth (SF-268 CNS): 36.9%
growth (SF-295 CNS): -58% (active)
growth (SF-539 CNS): -5.24% (active)
growth (UACC-257 melanoma): 71.2%
growth (M14 melanoma): 20.4%

Cc1c(C(=O)O[C@H]2[C@@H]3[C@H](C)CC[C@H]3[C@]3(C)O[C@@]2(C2CCCCC2)C[C@H]3OC(=O)CO)ccc2ccccc12
growth (NCI-H23 lung): 35.2%
growth (NCI-H226 lung): 30.5%
growth (NCI-H322M lung): 70.5%
growth (HOP-62 NSCLC): 29.7%
growth (NCI-H460 lung): -36% (active)
growth (HOP-92 NSCLC): 10.9%
growth (NCI-H522 lung): 19.6%
growth (A549/ATCC NSCLC): 30.2%
growth (786-0 renal): 9.76% (active)
growth (DU-145 prostate): 58.7%
growth (K-562 leukemia): 7.53% (active)
growth (MALME-3M melanoma): 42.3%
growth (MDA-MB-231 breast): 33.2%
growth (RXF 393 renal): -31.7% (active)
growth (SF-268 CNS): 16%
growth (SF-295 CNS): 36.8%
growth (SF-539 CNS): 65.6%
growth (UACC-257 melanoma): 39.8%
growth (M14 melanoma): 36.2%
